Assay outcomes from PubChem.
Compounds with a hit are over-represented: about 2.4% of the library has one in this group of screens.
D2 antag = antagonists of human D2 dopamine receptor | P14416 | HEK293 TREx D2 cells, calcium flux, dopamine EC80 | inhibition, % at 10 µM | actives 2% (n = 340,000); in the data active means inhibition above about 30%; inactive means below that, where a call was filed; further: 0% is about no effect
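Tetracycline-induced HEK293 T-REx cells expressing D2 force-coupled to calcium signalling were dye-loaded, exposed to compound for 180 s, then challenged with an EC80 of dopamine; calcium flux was followed kinetically for a further 180 s.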
D2 PAM-1 = positive allosteric modulators of human D2 dopamine receptor. actives 0.34% (n = 340,000). potentiation, % at 10 µM. HEK293 T-REx D2, calcium flux, EC20 dopamine potentiation;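 active means potentiation over 3 SD above the plate norm, cut at about 30% in these data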; further: 0% is about no effect
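Cells plated with tetracycline inducer and held overnight at 30 C; calcium dye loaded 30–90 min at room temperature; baseline taken, compound added and read 180 s; EC20 dopamine then added and read 180 s.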
D2 PAM-2 = human D2 receptor positive allosteric modulation. AID 624464. potentiation, % (concentration not given with the values). DiscoveRx D2 beta-arrestin cells, luminescence, 90 min; 100% = 57 uM dopamine signal. actives 0.23% (n = 360,000). P14416; in the data active means potentiation above about 50%
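PathHunter beta-arrestin assay in DiscoveRx D2 cells. Compounds were added with an EC20 of dopamine (50 nM final) for 90 min at 37 deg C. Luminescence was read 1 h after detection reagent, with 57 uM dopamine as the EC100 control.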
D2 ag-1 = activates the human D2 dopamine receptor; DiscoveRx PathHunter D2 beta-arrestin, luminescence, 90 min; 100% = 57 uM dopamine signal; activation, % (test concentration not listed); actives 0.084% (n = 360,000); in the data active means activation above about 40%
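Agonist mode: compounds alone added to overnight-plated D2 PathHunter cells for 90 min at 37 C, with 57 uM final dopamine (EC100) defining full response. Beta-arrestin recruitment detected by chemiluminescent reagent, read after 1 h at ambient temperature.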
D2 ag-2 = activates the human D2 dopamine receptor. activation, % at 2 µM. HEK293 T-REx D2 cells, calcium flux agonist mode. P14416. actives 0.53% (n = 340,000);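 active means activation over 3 SD above normal in the single-dose calcium agonist read, cut at about 30% in these data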; further: 0% is about no effect
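HEK293 Trex D2 cells, tetracycline-induced, o/n 30 C 5% CO2; no-wash Ca dye, RT 30–90 min; 10-cycle baseline, 23 nl cpd added, kinetic Ca read 180 s; agonist hits = positive Ca response.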
D3 arrestin ag = activates human D3 dopamine receptor beta-arrestin recruitment | DiscoveRx D3 beta-arrestin cells, luminescence, 90 min | actives 4% (n = 2,300) | shares compounds with D2 ag-2 | Potency, µM (series often up to 76.9 µM), inactives show at the top dose activation, usual class: activators;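 further: potency means the concentration at half of the fitted maximal effect; 100% = dopamine control response; nearly all actives have a fitted effect of over 70% in size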
Target sequence (P35462 whole entry, looked up): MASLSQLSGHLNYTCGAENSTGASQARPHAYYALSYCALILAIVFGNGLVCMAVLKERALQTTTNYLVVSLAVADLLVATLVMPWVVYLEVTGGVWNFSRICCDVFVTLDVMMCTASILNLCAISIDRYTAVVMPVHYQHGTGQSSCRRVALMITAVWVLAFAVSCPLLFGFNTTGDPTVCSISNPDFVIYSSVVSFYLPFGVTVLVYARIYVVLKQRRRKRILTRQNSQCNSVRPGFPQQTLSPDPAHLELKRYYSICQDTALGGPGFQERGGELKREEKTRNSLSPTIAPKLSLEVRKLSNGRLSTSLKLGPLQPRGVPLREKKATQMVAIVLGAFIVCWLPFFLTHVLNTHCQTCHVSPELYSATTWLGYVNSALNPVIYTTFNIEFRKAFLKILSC
D2 ag-3 = activates human D2 dopamine receptor in D3 counterscreen; shares compounds with D2 ag-2; DiscoveRx PathHunter D2 beta-arrestin, luminescence, 90 min; response scale: percent relative to full dopamine signal; actives 5.9% (n = 2,300); AID 720507; Potency, µM (titrated, usually from 76.9 µM), for the others: at the highest dose activation, most hits filed as activators; further: potency means the concentration at half of the fitted maximal effect; % of control where 0% means no effect; nearly all actives have a fitted effect of over 70% in size
* hit, by the source's call. Unless noted, the call rests on the fitted dose curve; in most records, active means well fitted activation curve with a large enough effect; inconclusive means small, poorly fitted or top-dose-only effect; inactive means flat fitted curve, though single readings scatter.

How did Cc1ccc(CNCC2CCCO2)o1 (configuration not stated) do in these assays?
D2 antag: 9.3; D2 PAM-1: -4.1; D2 PAM-2: 0.0; D2 ag-1: -1.6; D2 ag-2: -0.6

Results for Cc1cccc(CC(=O)NC2CC(=O)N(c3cccc(F)c3)C2)c1 (configuration not stated) ?
D2 PAM-1: 12.6; D2 ag-2: 0.4

How did Nc1nc(N2CCN(Cc3ccccc3)CC2)n[nH]1 do in these assays?
D2 antag: -19.5; D2 PAM-1: -27.4; D2 PAM-2: inconclusive; D2 ag-1: 67.7*; D2 ag-2: 94.3*; D3 arrestin ag: inconclusive; D2 ag-3: 4.47µM*

How did O=C(Nc1nc2ccccc2s1)c1cccc(S(=O)(=O)N2CCc3ccccc32)c1 do in these assays?
D2 PAM-2: -0.9; D2 ag-1: -1.9

What do the screens show for `COc1ccc(Br)c(C(=O)Nc2cc3c(cc2N2CCOCC2)n(C)c(=O)n3C)c1`?
D2 PAM-1: -0.4; D2 ag-2: -0.1

What do the screens show for `Cc1ccc(/C([O-])=C(/C(=S)NCc2ccccc2)[n+]2ccccc2)cc1[N+](=O)[O-]`?
D2 antag: 8.0; D2 PAM-1: -17.7; D2 PAM-2: -3.8; D2 ag-1: -3.7; D2 ag-2: 31.3*; D3 arrestin ag: -14.8%; D2 ag-3: -7.1%

What do the screens show for `CN1CCN(NC(=O)Nc2cc(Cl)cc(Cl)c2)CC1`?
D2 antag: 4.9; D2 PAM-1: 3.9; D2 PAM-2: -16.2; D2 ag-1: -0.8; D2 ag-2: 0.7

Results for CCCCn1cnc2c(=S)nc(N)[nH]c21 ?
D2 antag: 5.5; D2 PAM-1: 5.2; D2 PAM-2: -5.5; D2 ag-1: 2.8; D2 ag-2: 0.8

Results for CCOC(=O)CC(NC(=O)c1cc2cc(OC)ccc2oc1=O)c1ccc(OC)cc1 (configuration not stated) ?
D2 PAM-1: 13.3; D2 ag-2: -0.8

Results for Cc1ccccc1CS(=O)(=O)c1cnc2ccccc2n1 ?
D2 antag: -23.5; D2 PAM-1: 7.2; D2 PAM-2: -0.2; D2 ag-1: -1.8; D2 ag-2: -0.1

How did NS(=O)(=O)c1ccc2c(c1)C(=NO)c1cc(S(N)(=O)=O)ccc1-2 do in these assays?
D2 antag: -6.5; D2 PAM-1: -6.2; D2 PAM-2: -3.5; D2 ag-1: 7.6; D2 ag-2: 1.0

How did Cn1c(CCN2CCOCC2)nc2cc(NS(=O)(=O)c3ccccc3)ccc21 do in these assays?
D2 antag: -2.6; D2 PAM-1: 24.0; D2 PAM-2: -5.0; D2 ag-1: -2.4; D2 ag-2: 0.3

How did Cc1ccc(Cn2c(C(=O)O)c(CNCc3cccs3)c3ccc(C)cc32)cc1 do in these assays?
D2 PAM-1: 0.5; D2 ag-2: -1.4

Results for CCCOc1ccc(N2C(=O)CC(NNC(=O)c3ccc(COc4ccccc4)o3)C2=O)cc1 (configuration not stated) ?
D2 antag: -0.9; D2 PAM-1: 3.1; D2 PAM-2: -12.5; D2 ag-1: 6.2; D2 ag-2: -1.0

How did COc1cc(OC)c(NC(=O)Cn2c(=O)nc(-c3ccccc3)c3ccccc32)cc1Cl do in these assays?
D2 PAM-1: -1.8; D2 ag-2: -0.3
